Bioassay records: PubChem BioAssay, National Center for Advancing Translational Sciences (NCATS)
Pin1 inh – inhibitors of human Pin1; 390,000 compounds, 0.009% hits; AID 504891; Q13526; Pin1 FP peptide displacement, HiFluor488, 10 min; Potency, µM (series often up to 115 µM), inactives show at the top dose activity, negative = inhibition, hits mostly inhibitors; active means well fitted inhibition curve with a large enough effect in the polarisation, with a control signal flat, not every such curve was filed as active; inconclusive means small, poorly fitted or top-dose-only effect, or effect the other way, or a change in a side signal; inactive means no such curve, though single readings can be large or run the other way; the % refers to the polarisation; further: on the % scale 0 is the no-effect control and ±100 the full control effect
Target sequence (Q13526 whole entry, looked up): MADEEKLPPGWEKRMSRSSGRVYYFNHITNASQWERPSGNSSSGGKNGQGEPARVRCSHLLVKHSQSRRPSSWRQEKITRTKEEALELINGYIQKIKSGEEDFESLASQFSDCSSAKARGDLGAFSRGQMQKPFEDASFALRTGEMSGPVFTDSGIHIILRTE
VDR inh – vitamin D3 receptor (human) inhibition; P11473; VDR-SRC2-3 peptide fluorescence polarization, 2 h; Potency, µM, without a hit: max response, negative = inhibition, actives largely listed as inhibitors; 400,000 compounds, 0.93% hits; AID 504847; further: on the % scale 0 is the no-effect control and ±100 the full control effect
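Reagent solutions, kept cold and dark, are dispensed first; compounds are then pinned in at 23 nl, plates briefly spun, and incubated 2 h at ambient temperature. Inhibition of VDR–SRC2-3 peptide binding is read by fluorescence polarization.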
ASM inhibitor – blocks human secretory acid sphingomyelinase; placental ASM, HMU-PC fluorogenic substrate, 60 min; Potency, µM (titrated, usually from 57.5 µM), for inactives: at the highest dose activity change, negative = inhibition, actives largely listed as inhibitors; 340,000 compounds, 0.006% hits; AID 504937
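Steps: dispense placental human ASM, pin compound, wait 10 min at room temperature, add HMU-PC0 substrate at 9 uM final, incubate 60 min at 37 °C, add stop solution raising pH to 10, read fluorescence.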
PLK1 PBD block – PLK1 (human) polo-box domain binding inhibition; Potency, µM, for inactives: max response, negative = inhibition, usual class: inhibitors; 360,000 compounds, 2.8% hits; Plk1 PBD binding of FITC phosphopeptide, fluorescence polarization; P53350; further: series mostly up to about 57 µM; on the % scale 0 is the no-effect control and ±100 the full control effect; nearly all actives have a fitted effect of over 65% in size
Tb PFK inh – blocks T. brucei phosphofructokinase | Potency, µM (series often up to 57.5 µM), inactives show top-dose activity, negative = inhibition, actives largely listed as inhibitors | 330,000 compounds, 0.17% hits | T. brucei PFK, ADP-Glo luminescence;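 further: 0% = uninhibited 1x PFK enzyme wells and -100% = no-enzyme wells; nearly all actives have a fitted effect of over 60% in size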
Target sequence (O15648 whole entry, looked up): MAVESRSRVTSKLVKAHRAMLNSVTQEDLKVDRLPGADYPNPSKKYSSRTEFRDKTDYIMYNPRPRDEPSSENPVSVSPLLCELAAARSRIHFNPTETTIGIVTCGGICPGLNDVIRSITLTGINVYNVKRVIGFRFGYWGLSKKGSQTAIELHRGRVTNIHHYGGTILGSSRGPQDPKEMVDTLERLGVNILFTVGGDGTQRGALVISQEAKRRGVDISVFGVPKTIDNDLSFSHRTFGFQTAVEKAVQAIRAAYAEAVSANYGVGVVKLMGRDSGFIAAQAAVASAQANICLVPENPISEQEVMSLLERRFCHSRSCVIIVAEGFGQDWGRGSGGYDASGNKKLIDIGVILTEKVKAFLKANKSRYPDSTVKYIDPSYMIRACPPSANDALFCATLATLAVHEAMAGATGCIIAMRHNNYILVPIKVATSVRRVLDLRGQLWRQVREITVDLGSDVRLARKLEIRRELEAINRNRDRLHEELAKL
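ADP-Glo luminescence quantified ADP after 45 min at room temperature, with 1.25 nM T. brucei PFK, 0.1 mM ATP and 0.5 mM fructose-6-phosphate in pH 8.0 TEA buffer. qHTS titrations up to 57 µM; curves classified by quality.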
TDP1 inh – inhibitors of human tyrosyl-DNA phosphodiesterase TDP1; Q9NUW8; Potency, µM (series often up to 130 µM), without a hit: at the highest dose activity change, negative = inhibition, most hits filed as inhibitors; recombinant TDP1, AlphaScreen DNA substrate cleavage; 350,000 compounds, 0.28% hits; further: on the % scale 0 is the no-effect control and ±100 the full control effect; nearly all actives have a fitted effect of over 40% in size
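Enzyme-compound mixtures sat 15 min at room temperature, followed by a 5 min reaction with 15 nM final substrate and 10 min with AlphaScreen beads. Recombinant human Tdp1 was used at 1 nM final.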
Starred values were filed as active, the others as inactive; ? = inconclusive; nt = no result given; ! = a repeat was not active; [ ] = another dose, or the depositor's remark. Compounds with a hit are over-represented: about 3.1% of the library has one in this group of screens. Unless noted, the call rests on the fitted dose curve; in most records, active means well fitted curve in the direction sought with a large enough effect; inconclusive means small, poorly fitted or top-dose-only effect, or another doubt; inactive means no such curve, though single readings can be large; an effect the other way counts as inactive or inconclusive. Potency means the concentration at half of the fitted maximal effect.

SMILES	Pin1 inh	VDR inh	ASM inhibitor	PLK1 PBD block	Tb PFK inh	TDP1 inh
Cc1occc(=O)c1OCc1c(F)cccc1Cl	7.0%	-13.2%	-5.8%	21.2µM*	-0.6%	8.8%
Cc1[nH]n(-c2ccccc2)c(=O)c1-c1cccc(Cl)c1	2.6%	6.6%	0.1%	-1.7%	-3.8%	7.2%
CC1CCN(C(=O)CSc2nc3ccccc3s2)CC1	9.1%	-7.3%	4.2%	-19.3%	-0.4%	4.0%
O=C(Nc1ccccc1Cl)C1(c2ccccc2)CC1(Cl)Cl (stereo not drawn)	4.2%	-16.1%	-1.8%	4.2%	-3.1%	2.6%
Cc1cc(/C=C2/C(=O)NN(c3ccccc3)C2=O)c(C)n1-c1ccc(O)cc1	-0.9%	?	-27.1%	-11.6%	-0.3%	8.3%
COc1ccc(C2=CC3=C(Br)C(=O)C(C)(OC(=O)C4CCCC4)C(=O)C3=CO2)cc1 (stereo not drawn)	?	?	-2.9%	23.8µM*	-3.1%	1.9%
O=C(CSc1ccccc1C(=O)O)c1ccc([N+](=O)[O-])cc1	0.6%	?	3.7%	11.9µM*	-1.7%	0.0%
O=C(COc1ccccc1C(=O)O)Nc1cccc2ccccc12	-0.1%	6.4%	7.7%	-8.5%	14.3%	0.7%
Cc1ccccc1NCC(=O)N/N=C/c1c[nH]c2ccccc12	-3.9%	-1.9%	-4.0%	29.9µM*	-11.1%	6.9%
Cc1cc2c(s1)c1cnn(Cc3c(F)ccc(C)c3Cl)c(=O)c1n2C	1.5%	nt	nt	nt	nt	nt
O=C(N/N=C/c1cccc(F)c1)c1cc(-c2ccco2)nc2ccccc12	nt	-5.6%	29.1%	10.6µM*	-1.4%	nt
CSc1nnc2c3ccccc3c3ccccc3c2n1	-8.6%	?	-10.1%	21.2µM*	-5.4%	3.2%
CCN(Cc1ccncc1)Cc1c(O)ccc2cc(Br)ccc12	-5.7%	-15.9%	3.7%	10.6µM*	-29.1%	10.7%
CC1C=C[C@@H]2[C@H](C1)C(=O)N(Cc1ccccc1)[C@H]2c1ccccc1Br (stereo partly drawn)	nt	44.7µM*	nt	nt	nt	-1.0%
O=c1[nH]c(C2CCN(S(=O)(=O)c3ccccc3)CC2)nc2c1nnn2Cc1ccccc1	3.4%	-29.6%	-0.5%	23.8µM*	4.7%	nt
CCCOC(=O)N1CCN(/[N+]([O-])=N/Oc2ccc([N+](=O)[O-])cc2[N+](=O)[O-])CC1	-8.1%	?	nt	nt	nt	11.5%
COC(=O)C1=C(C(=O)OC)[C@@H]2N(C)c3ccc(OC)cc3[C@@]23C[C@@H](C(=O)OC)N(S(=O)(=O)c2ccc(C(F)(F)F)cc2)C3=N1	nt	nt	nt	nt	nt	14.3%[12.3 µM]
O=C(O)[C@H]1O[C@@H](Oc2ccc3ccc(=O)oc3c2)[C@H](O)[C@@H](O)[C@@H]1O	nt	-0.6%	nt	nt	nt	2.3%
C=CCn1nc([N+](=O)[O-])nc1Sc1cccc2cccnc12	-4.3%	?	1.1%	7.52µM*	-4.9%	5.6%
COc1ccc(/C=C\c2onc(C)c2S(=O)(=O)N2CCC(C(=O)Nc3ccc(C)cc3C)CC2)cc1	0.9%	12.2%	nt	nt	nt	0.0%
COc1ccc(/C=C\C(=O)CC(O)(c2ccccc2)C(F)(F)F)cc1 (stereo not drawn)	0.9%	50.1µM*	-4.8%	-9.4%	1.7%	-0.7%
COc1cc(NC(=O)c2ccccn2)cc(OC)c1OC	2.3%	?	6.0%	6.7µM*	-2.2%	8.0%
CC1CCc2c(sc(NS(=O)(=O)c3ccccc3)c2C(=O)OC(C)C)C1 (stereo not drawn)	?	?	-1.9%	16.8µM*	-11.5%	2.8%[56.1 µM]
COc1ccc(CNc2ncnc3ccc(-c4ccccc4CN(C)C)cc23)c(OC)c1	nt	2.5%	nt	nt	nt	16.4%[56.1 µM]
CCOC(=O)c1cc(S(=O)(=O)N2CCN(c3ccc(F)cc3)CC2)[nH]n1	0.7%	7.0%	nt	nt	nt	0.6%
SMILES	Pin1 inh	VDR inh	ASM inhibitor	PLK1 PBD block	Tb PFK inh	TDP1 inh
O=C(NCc1ccc(F)cc1)C1CCN(S(=O)(=O)N2CCCC2)CC1	0.3%	?	2.2%	11.9µM*	-5.5%	2.5%
CCOC(=S)N/C(=N\S(C)(=O)=O)c1ccccc1	0.9%	-24.4%	-0.2%	16.8µM*	0.0%	3.7%
CCN1C(=NCCCOC(C)C)N[C@@H](CCc2ccccc2)[C@H](C(=O)NCCCOC(C)C)[C@H]1C	?	-20.6%	36.7%	23.8µM*	2.4%	0.9%
COc1ccc(/C=N/N=C2/NC(=O)C(CC(=O)O)S2)cc1OCc1ccc(Cl)cc1Cl (stereo not drawn)	?	-22.6%	-0.8%	-18.0%	1.0%	70.8µM*
CC1(c2ccccc2)NC(=O)N(CC(=O)Nc2nc(-c3ccccn3)cs2)C1=O (stereo not drawn)	5.3%	-28.7%	nt	?	-2.3%	nt
CC(C)Cn1cc(NC(=O)NCc2cccc(Cl)c2)c2ccccc2c1=O	-8.7%	5.6%	nt	nt	nt	0.0%
CC(=O)Nc1ccc(S(=O)(=O)N(C)c2ccc(OCCOc3cccc(C)c3)cc2)cc1	-17.7%	-7.0%	-14.3%	-2.1%	1.0%	12.6µM*
Cc1sc2nc(CC(=O)NN)[nH]c(=O)c2c1C	3.2%	-6.0%	5.0%	16.8µM*	-9.7%	2.7%
CCOC(=O)C1CCCN(C(=S)Nc2ccc(Nc3ccccc3)cc2)C1 (stereo not drawn)	2.6%	-9.5%	-1.8%	21.2µM*	-18.3%	7.7%
COCCCn1c(SCC(=O)Nc2sc3c(c2C#N)CCCC3)nnc1-c1ccncc1	49.5%	-0.1%	-6.3%	26.7µM*	1.1%	5.2%
COCCCNC(=O)c1cc(OC)c(OC)c(OC)c1	-2.4%	-13.4%	1.1%	29.9µM*	-1.1%	0.5%
COc1ccc(OC)c(/C=N/n2c(COc3ccccc3)n[nH]c2=S)c1	1.0%	-3.8%	44.6%	-12.6%	?	nt
CCC1=NC(c2ccc(OC)cc2)N(O)C1(C)C (stereo not drawn)	0.1%	7.6%	-0.1%	-0.6%	0.1%	nt
Fc1ccccc1Cn1nnc2c(-n3ccnc3)ncnc21	-6.8%	?	-0.8%	23.8µM*	2.3%	6.7%
COc1cccc(NC(=O)c2ccccc2-c2ccccc2C(=O)O)c1	-7.7%	11.0%	3.1%	-1.2%	-1.8%	nt
NC(=O)n1c(O)c(C(=O)c2cccs2)c2cc(Cl)ccc21	nt	44.7µM*	nt	nt	nt	25.9%
Cc1c(P(=S)(c2ccccc2)c2ccccc2)c2ccccc2n1Cc1ccccc1	0.2%	nt	nt	nt	nt	0.4%
O=c1c(-c2ccccc2)c[nH]n1-c1cccc([N+](=O)[O-])c1	-2.8%	15.7%	4.6%	-10.2%	-6.0%	6.9%
CC(=O)OCc1nc2sc(C)c(C)c2c(=O)[nH]1	0.8%	2.8%	-3.3%	-8.9%	-0.8%	-3.9%[56.1 µM]
Cc1cc2cc(CNC(=O)c3cccs3)ccc2n1C	nt	-13.8%	-1.2%	26.7µM*	-0.8%	-2.5%
O=C(CSc1nnnn1C1CCCCC1)Nc1cccc(NC(=O)c2ccco2)c1	-7.8%	-9.6%	-6.0%	2.99µM*	-3.0%	5.7%
OCCNc1c2ccccc2nc2c(F)c(F)c(F)c(F)c12	?	-12.4%	257.2%	-9.4%	2.9%	-1.9%
CC(C)c1nc2ccc(C(=O)NCCCN3CCN(c4ccccc4F)CC3)cc2o1	-3.1%	13.4%	nt	nt	nt	-0.6%
N#CC(C#N)=C(N)/C(C#N)=C/c1ccc2[nH]ccc2c1	nt	50.1µM*!	nt	nt	nt	7.3%
O=C(c1cccs1)n1nc(-c2ccccc2)nc1NCc1ccco1	13.6%	0.8%	-6.2%	26.7µM*	-1.5%	0.1%[56.1 µM]
c1ncc(-c2ccoc2)c(NC2CC2)n1	nt	50.1µM*	nt	nt	nt	nt
